# Measurements: ChEMBL document CHEMBL3988442, “University of Dundee, Small-Polar-MMV Screening Library” (2021)
# The campaign covered roughly 48,000 compounds. About 13,000 (27%) showed an effect of 50% or more. The list shows a part of the results.
# Tested on: Wolbachia pipientis
# Assay: Anti-Wolbachia Cell-Based Screen
# Type: functional
# Set-up: scale not given: in the data most compounds retested in dose-response had high values
# Conditions: 5 µM
row,Compound,Percent Effect [%]
1,CN(C)c1ccc(C(=O)N2CCCC(n3cncn3)C2)nn1 (configuration not stated),102.9
2,Cc1ccc2cccc(C(=O)NCCOCC3CC3)c2n1,4.026
3,CC(=O)N1CC[C@H]2OCC[C@@H](C(=O)Nc3cccnc3C)[C@H]2C1,87.27
4,O=C(c1cccnc1)N1CCCC(c2cc(C(F)F)n3ncnc3n2)C1 (configuration not stated),1.815
5,Cc1ccc(OC2(C(=O)O)CCN(C(=O)c3cccs3)CC2)cn1,-10.49
6,CNC(=O)CCOC(=O)c1cccc(-n2ccc(C(F)(F)F)n2)c1,-14.03
7,CNc1ccnc(N2C[C@@H](C)[C@](O)(C3CC3)C2)n1,0.4082
8,COC(=O)c1ccc(Cl)c(S(=O)(=O)Nc2ccc(F)c(C(N)=O)c2)c1,-0.6488
9,CC(c1ccccc1Cl)N1CCN(C(=O)c2ccc(=O)[nH]c2)CC1 (configuration not stated),-13
10,CN(C)C1CCN(C(=O)c2cc(-c3ccn(C)n3)n3ccccc23)CC1.O=C(O)C(F)(F)F,86.54
11,CN1C[C@@H]2CN(C(=O)C3CCOC3)C[C@@H]2C1=O (some centres not stated),0.8988
12,C1CCCN(c2nc(C3CC3)ns2)CC1,16.93
13,Cn1cccc1C(=O)N1CCN(Cc2ccncc2)c2ncccc2C1.O=C(O)C(F)(F)F.O=C(O)C(F)(F)F,-28.33
14,OCCN1CCc2[nH]nc(C(c3ccccc3)c3ccccc3)c2C1,13.32
15,Cc1ccc(C(=O)N2CCc3c(CNc4ncccn4)cncc3C2)o1.Cl,96.21
16,O=C(c1ccon1)N1CCc2ncnc(NCc3cccnc3)c2CC1,-8.818
17,CC(CNC(=O)c1cccc(-n2cccn2)c1)Cn1ccnc1 (configuration not stated),-7.057
18,O=C(NCCN1CCCc2ccccc21)c1scnc1Cl,4.891
19,COC(=O)N1C[C@H]2CC[C@@H]1CN(Cc1cscn1)C2,-5.87
20,O=C(NCc1cnc2n1CCN(Cc1nccs1)C2)c1ccno1.O=C(O)C(F)(F)F,-12.49
21,Cc1cnn(CC2CCCN2C(=O)c2nccnc2N)c1 (configuration not stated),124
22,O=C(CN1CCCCCC1)NCc1cccnc1Oc1ccccc1,-1.634
23,Cc1cc2n(n1)CC(CNC1CCN(Cc3ccccc3C)CC1)CN2 (configuration not stated),-1.399

row,Compound,Percent Effect [%]
1,N#CC(NC(=O)CCC(=O)NC1CCCC1)c1ccc(F)cc1F (configuration not stated),-15.9
2,CN(C)C(=O)N[C@H]1CN(Cc2ccc3c(c2)OCO3)[C@@H]2CCCO[C@H]12.O=C(O)C(F)(F)F,93.48
3,CCCNC(=O)c1nc2c(o1)CN(C(C)=O)C2,21.64
4,CCOC(=O)CN1CCC(NC(=O)OC(C)(C)C)CC1,-0.4465
5,O=C(c1ccccc1-c1nnn[nH]1)N1CCOC(C(F)(F)F)C1 (configuration not stated),-13.17
6,Cc1ccccc1CS(=O)(=O)NCCCN1CCCCC1,-4.018
7,CC(C)NC(=O)N1CCC2(CC1)COc1ccccc1S(=O)(=O)N(C)C2,105.4
8,CCCS(=O)(=O)N1CC(=O)N(CCCc2ccccc2)CC(O)C1 (configuration not stated),106.2
9,Cn1cc(S(=O)(=O)N2CCCC2Cn2ccnc2)cc1C(N)=O (configuration not stated),-5.902
10,CCc1ocnc1C(=O)N1CCN(c2nncc3ccccc23)CC1,-2.931
11,Cc1cc(NC(=O)CN(C)C2CCCN(c3cccnn3)C2)on1 (configuration not stated),99.52
12,CCC(CNS(C)(=O)=O)Oc1ccccc1C (configuration not stated),8.016
13,CC(C)c1noc(CN2CCN(C(=O)c3cccc(F)c3)CC2)n1,101.9
14,Cc1nc(C)n(CC2CCCN(CC3CCCCC3)C2)n1 (configuration not stated),104.8
15,O=C1CC(NCc2cnc(-c3cccs3)nc2)CN1c1ccccc1 (configuration not stated),9.928
16,CNC(=O)CC1CCN(C(=O)Nc2ccc(-c3cc[nH]n3)cc2)CC1,6.092
17,Nc1nc2c(c(NC3CCCC3)n1)CCN(C(=O)C1CCOC1)CC2 (configuration not stated),4.82
18,CCS(=O)(=O)N1CCCn2nnc(CNC(C)=O)c2C1,115.8439
19,CN(C)c1ncccc1NC(=O)COCC1CC1,7.684
20,COc1cccc(CNC[C@H]2COCc3nc4cccnc4n32)n1,-3.627
21,Cn1ccc(CN2CCC(NC(=O)NC3CCCCC3)CC2)cc1=O,-14.97
22,Cc1cnn(CC2CN(Cc3nc(N)c4ccccc4n3)CCO2)c1 (configuration not stated),9.564
23,COc1cc(C2(C(=O)NC3CCN(CC4CC4)CC3)CC2)ccc1C,28.82

row,Compound,Percent Effect [%]
1,CCOCCCC(=O)Nc1c(-c2ccc(F)cc2)ncn1C,-11.11
2,Cc1nnc([C@]23COC[C@H]2CN(Cc2cnn(C)c2)C3)o1.O=C(O)C(F)(F)F,-19.13
3,O=c1[nH]nc(CCCN2CCOCC2)n1Cc1cccc(F)c1,102.2
4,COc1cc(C(C)NCc2cscn2)ccc1SC(F)F (configuration not stated),-37.81
5,O=C(Cc1ccc2c(c1)OCCO2)NCCc1nnc2n1CCC2,-0.3257
6,CCC(O)CNC(=O)c1coc(COc2ccc3sc(C)nc3c2)n1 (configuration not stated),7.295
7,Cn1cc(CNC(=O)NCCOc2ccc(F)c(F)c2)cn1,-13.41
8,CN(C)c1cc(CNC(=O)c2ccc(O)nc2)ccn1,121.2
9,CN(Cc1ccccn1)C(C(=O)O)c1ccc2c(c1)OCO2 (configuration not stated),99.57
10,O=C1CC2(CCCCN2C(=O)c2ccoc2)CN1Cc1ccccc1 (configuration not stated),-18.39
11,CC(C)CC(=O)N[C@H](C)c1c(-c2ccc(Cl)cc2)noc1C(=O)O.Cl,-0.2726
12,COc1ccc(C2CC(=O)Nc3c2cnn3C)cc1 (configuration not stated),32.7
13,O=C(NCC(O)Cc1ccccc1)c1ccc2[nH]c(=O)[nH]c2c1 (configuration not stated),124
14,COc1cc(F)c(C(=O)N2C[C@@H](CN(C)CCO)[C@@H](CO)C2)c(F)c1,-8.552
15,O=C1O[C@@H]2CN(Cc3ccccn3)C[C@@H]2N1CCCc1ccc(F)cc1,2.234
16,CC(C)CN1C(=O)C2(CCN(CC3CCOCC3)C2)c2ccccc21.O=C(O)C(F)(F)F (configuration not stated),3.565
17,Cc1noc2nc3c(c(C(=O)/N=c4\[nH]ncs4)c12)CCC3,123.1
18,Cc1cc(C(=O)N[C@H]2CN(CCC(N)=O)C[C@@H]2C2CC2)sc1C,6.856
19,O=C(CCn1cncn1)NCC1CCS(=O)(=O)C1 (configuration not stated),0.07359
20,CCC(C)NC(=O)Cc1c(C)nc2c(c1C)c(=O)[nH]n2C (configuration not stated),-5.261
21,COCCCN(C)C(=O)Cn1cccc(OC)c1=O,-68.57
22,c1ccc(COC[C@]23COC[C@H]2CN(c2ncccn2)C3)nc1,107.1
23,CCn1cc(CN2CCCC(COc3ccc(F)cc3)C2)cn1 (configuration not stated),31.54

row,Compound,Percent Effect [%]
1,CCc1cnc(C)nc1NC(CC)c1cnn(C)c1 (configuration not stated),-1.737
2,CCC(=O)N1CCN(S(=O)(=O)c2cccc(F)c2)[C@H]2CS(=O)(=O)C[C@H]21,7.69
3,Cc1cc(NC(=O)NCCc2cscn2)nn1C,-10.8
4,O=C1NCCCc2[nH]c(-c3nc(C4CCCCC4)no3)nc21,4.619
5,COc1ccc([C@@H]2CN(Cc3ccncc3)C[C@H]2c2cc[nH]n2)cc1.O=C(O)CC(O)(CC(=O)O)C(=O)O,69.64
6,CCN1CCOCC2(CCCN(C(=O)c3cnccn3)C2)C1 (configuration not stated),95.08
7,CCCn1cc(CNCC(c2ccc(C)s2)N2CCOCC2)cn1 (configuration not stated),19.75
8,Cc1c[nH]nc1C1CCCN1Cc1ccncc1 (configuration not stated),100.6
9,COc1ccc(F)c(NCc2cnn(C3CCS(=O)(=O)C3)c2)c1 (configuration not stated),7.936
10,Cc1ccc(F)c(C(=O)NC2CCC(N3C(=O)CCC3=O)CC2)c1 (configuration not stated),-6.109
11,Cc1nc(CN2CC[C@@H]3[C@@H](CCC(=O)N3CCc3c[nH]cn3)C2)co1,-20.08
12,O=C(O)C(F)(F)F.O=C(O)C(F)(F)F.O=C(O)C(F)(F)F.c1ccc(CN2Cc3[nH]nc(COc4cccnc4)c3C2)nc1,6.723
13,CCOc1ccc(C#N)cc1NCC(=O)Nc1cc(F)ccc1F,-5.639
14,CCn1cc(CN2CCN(C(=O)N3CCOCC3)CC2)cn1,3.548
15,CC(C)n1c(C2CCCN(CC(N)=O)C2)nc2ccccc21 (configuration not stated),-123.1
16,CCN1C(=O)[C@]2(CC[C@@H]3CN(S(=O)(=O)CC(C)C)C[C@@H]32)N=C1C,-19.96
17,CNc1cncc(C2CCCN2C(=O)c2ccc3oc(=O)n(C)c3c2)n1 (configuration not stated),-20.51
18,CC(=O)N1CCC(NC(=O)CN2CCCc3c(F)ccc(C)c32)CC1,96.3
19,CCOC(C)C(=O)Nc1ccc2c(ccn2CC)c1 (configuration not stated),-6.658
20,CCCN(CCc1cccc(F)c1)c1ccc2nnnn2n1,9.519
21,Cc1noc(C)c1CN(C)Cc1csc(-c2ccc(F)cc2)n1,17.5
22,COC[C@@]12CCC[C@@H]1CN(C(=O)CN(C)C)C2.O=C(O)C(F)(F)F,107.5
23,O=S(=O)(Nc1cnn(C2CCOCC2)c1)c1ccc(F)c(F)c1,-11.58
